From PubChem BioAssay (NCI)
Compounds without any hit were thinned out: in the full panel of roughly 83,000, 20% have a hit.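 Single-concentration screen, 48 h exposure, 96-well plates. Endpoint: percent growth. Below 10 = active.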 Values without a mark were called inactive. Calls of active or inactive are those of the source.

Experiments:
Assay in all cases: NCI-60 one-dose screen, 48 h (100 = growth as untreated, 0 = no growth, -100 = all killed)
Details in all cases: 10 µM unless noted
SR leukemia = test system: SR leukemia
RPMI-8226 leukemia = test system: RPMI-8226 leukemia
OVCAR-8 ovarian = test system: OVCAR-8 ovarian
OVCAR-5 ovarian = test system: OVCAR-5 ovarian
OVCAR-4 ovarian = test system: OVCAR-4 ovarian
SK-OV-3 ovarian = test system: SK-OV-3 ovarian
OVCAR-3 ovarian = test system: OVCAR-3 ovarian
HS 578T breast = test system: HS 578T breast
NCI/ADR-RES ovarian = test system: NCI/ADR-RES ovarian
IGROV1 ovarian = test system: IGROV1 ovarian

| SMILES | growth (SR leukemia) | growth (RPMI-8226 leukemia) | growth (OVCAR-8 ovarian) | growth (OVCAR-5 ovarian) | growth (OVCAR-4 ovarian) | growth (SK-OV-3 ovarian) [%] | growth (OVCAR-3 ovarian) | growth (HS 578T breast) | growth (NCI/ADR-RES ovarian) | growth (IGROV1 ovarian) |
| --- | --- | --- | --- | --- | --- | --- | --- | --- | --- | --- |
| Clc1ccc(/C=N\N=C\c2ccc(Cl)c(Cl)c2)cc1Cl | 103% | 102% | 85.7% | 66.9% | 97.9% | 87.4 | 119% | 106% | 77.3% |  |
| C/C(Cc1ccc(Cl)cc1)=C(\c1ccc(O)cc1)c1ccc(Cl)cc1 | 80.5% | 72.5% | 104% | 92.5% | 89.3% |  | 103% | 99.6% | 100% | 96.8% |
| CCCOC(=O)Nc1nc2ccc(SCC(C)C)cc2s1 | 14.3% | 28.4% | 60.5% | 60.1% | 61.2% |  | 15.6% | 65.3% | 16.1% | 55.4% |
| O=S(=O)(Nc1cc(F)cc(Cl)c1)c1ccc(-c2cnc(C3CC3)o2)cc1 | 25.4% | 28.9% | 39.8% | 50.8% | 52.5% |  | 10.2% | -3.79% (active) | 21.9% |  |
| CCN(CC)Cc1cc(C=C2C(=O)NC(=S)NC2=O)cc(OC)c1O | 109% | 110% | 113% | 104% | 122% |  | 114% | 103% | 110% | 112% |
| COCCOc1cc2ncnc(N3CCN(c4cc(S(C)(=O)=O)c(C)cc4Cl)CC3)c2cc1OCCOC | 77% | 76% | 83.2% | 109% | 103% |  | 96.1% | 90.6% | 83.2% | 98% |
| CCOC(=O)NC(C)C | 112% | 113% | 103% | 90.5% | 107% |  | 112% | 111% | 93.5% | 91.2% |
| Cc1[nH]c(C(=O)Nc2ccc(C(=O)N3CCN(c4cc5c(cc4F)c(=O)c(C(=O)O)cn5C4CC4)CC3)cc2OC(C)C)c(Cl)c1Cl | 45.9% | 34.2% | 78.2% | 95.1% | 94.5% |  | 85.8% | 87.2% | 78.4% | 49.5% |
| NC(=O)c1c(NC(=O)c2ccc3ccccc3c2)sc2c1CCC(=O)C2 | 8.41% (active) | -12.1% (active) | 46.1% | 74.7% | 5.13% (active) |  | 23% | 49.6% | 85.3% | 42.7% |
| COc1ccc(NC2=C(I)C(=O)c3ncccc3C2=O)cc1 | 6.66% (active) | 4.44% (active) | 8.5% (active) | -62.8% (active) | -88.3% (active) |  | -10.1% (active) | -15.9% (active) | 0.698% (active) | -43.9% (active) |
| C=CCSc1nnc(NC(=O)CCl)s1 | 88.4% | 73% | 92.5% | 120% | 73.2% |  | 94.8% |  | 93% | 81.6% |
| Nc1nc(-c2ccc(Cl)cc2)nc2c1sc(=S)n2-c1ccccc1 | -17.8% (active) | 45.5% | 32.4% | 62.6% | -20.1% (active) |  | 40.2% | 19.9% | 43.8% | 44.9% |
| O=c1[nH]c(-c2ccccc2)nc2sc3cc(O)ccc3c12 | 54.2% | 82.3% | 100% | 115% | 80% |  | 93.4% | 89% | 95.5% | 74.1% |
| COc1ccc(/C=N\Nc2nc(SCCC(C)C)nc(-c3ccc(OC)cc3)c2C#N)cc1 | 4.53% (active) | 54.4% | 39.5% | 63.3% | -57.2% (active) |  | 12.8% | 29.4% | 74.8% | 34.5% |
| CCOc1ccccc1Cn1ccnc1CCc1c(Cl)c(O)cc(O)c1C(=O)OC | 91.5% | 86.9% | 97.7% | 95.8% | 114% | 91.9 | 106% | 107% | 93.5% |  |
| O=C(Nc1cccc(-c2ccc(N3CCOCC3)nn2)c1)Nc1cccc(C(F)(F)F)c1 | 60.4% | 31.4% | 35.4% | 125% | 73.3% |  | 74.3% | 91.6% | 72.2% |  |
| C=C(CBr)[C@@H]1CC[C@]2(C(=O)O)CC[C@]3(C)[C@H](CC[C@@H]4[C@@]5(C)CCC(=O)C(C)(C)[C@@H]5CC[C@]43C)[C@@H]12 | 60% | 42.3% | 84.2% | 89.8% | 75.3% |  | 70.8% | 92.2% | 83.4% | 103% |
| CCOC(=O)c1c(NC(=O)c2cccc(C(F)(F)F)c2)sc2c(CN(C)C)c(O)ccc12 | -2.46% (active) | -17.3% (active) | 82.1% | 89.5% | 91.1% |  | 98.5% | 89.8% | 79% | 83.1% |
| COc1cc2oc(-c3cccc(NC(=O)c4ccccc4)c3)cc(=O)c2c(OC)c1OC | 31.6% | 26.6% | 61% | 100% | 81.7% | 104 | 84.2% |  | 74.5% |  |
| COCCn1cc(-c2csc(-c3cn(C)c4ccc(Br)cc34)n2)c2cccnc21 | 31.3% | 60.7% | 56.3% | 68.3% | 71% |  | 80.3% |  | 60% | 80.2% |
| O=C(c1ccccc1)c1ccc(C2CCCCC2)cc1 | 107% | 95.6% | 97.8% | 95.4% | 95.2% | 91.6 | 98.7% |  | 99.7% |  |
| COc1ccc(OC)c(-c2nc(SCC(=O)c3ccc(C#N)cc3)[nH]c(=O)c2C#N)c1 | 97.3% | 114% | 99.3% | 89.5% | 106% |  | 89.4% | 102% | 97.4% | 96.4% |
| CN1CCN(C(=O)c2ccc(NC(=O)c3cc4c(nn3)NCCN4Cc3cc(Cl)ccc3Cl)cc2)CC1 | 0.181% (active) | 65.3% | 91.1% | 56.4% | 72.8% | 88.4 | 89.8% | 76.9% | 95.7% |  |
| CC(C)c1ccc(C(=O)Nc2sc3c(c2C(N)=O)CCC(=O)C3)cc1 | 0.332% (active) | -37.1% (active) | 11% |  | -85.4% (active) | 25.8 | -35.7% (active) |  | 1.35% (active) | 9.75% (active) |
| COc1ccc(-c2cc(-c3cccnc3)nc3sc4c(=O)[nH]c(-c5ccc(Cl)cc5)nc4c23)cc1OC | 87.5% | 88.8% | 92.2% |  | 87.9% | 95.2 | 102% | 92% | 98% | 90.3% |
| COc1ccc(C2=C(Br)C(=O)c3nc(C)ccc3C2=O)cc1 | 17.3% | 72.5% | 88.8% |  | 87.9% | 85.1 | 40% | 90.8% | 97.4% |  |
| C[C@@H](CO)[C@@H]1CCC=C2CC[C@]3(C)[C@H](CC[C@@H]4[C@@]5(C)CCCNC(C)(C)[C@@H]5CC[C@]43C)[C@H]21 | -29.9% (active) | -19.8% (active) | 67.2% |  | 48.8% | 107 | 69.8% | 69.8% | 80.9% | 71.3% |
| O=C(Nc1ccc(Oc2cccc(F)c2)c(Cl)c1)c1cccnc1 | 23.8% | 15.8% | 34.6% |  | 46.2% | 30 | 6.97% (active) | 31.3% | 13.9% | 41.8% |
| COC1=CC(c2ccc[nH]2)=N/C1=C\c1[nH]c(C)c(C)c1CCC(=O)OCc1ccccc1 | -47.1% (active) | -51.1% (active) | -11.3% (active) |  | 9.61% (active) | 29.5 | -73.8% (active) | -9.2% (active) | -0.591% (active) | 0.242% (active) |
| CCCCCCCC[C@@H]1N[C@@H](C(=O)OC)Cc2c1[nH]c1ccccc21 | 107% | 95.4% | 98.6% |  | 91.9% | 101 | 101% | 91.7% | 86.5% | 82.9% |
